From PubChem BioAssay AID624296 (National Center for Advancing Translational Sciences (NCATS), 2012)
Hit rate of the full screen: of about 350,000 compounds, about 9,900 (2.8%) were called active. Another 15% or so got no clear call; they are omitted. Calls come from the whole dose curve; as a rule, active = well fitted activation curve with a large enough effect; inconclusive = small, poorly fitted or top-dose-only effect; inactive = no such curve, though single readings can be large or run the other way. The list comes from a sample in which actives are over-represented; it also holds similar structures and randomly drawn compounds. Entries that show only a call come without a potency.

assay: A quantitative high throughput screen for small molecules that induce DNA re-replication in MCF 10a normal breast cells.; note: nearly all actives have a fitted effect of over 50% in size; settings: MCF 10A DNA re-replication, Hoechst nuclear intensity, 48 h; series mostly up to 46.1 µM
Potency is the fitted concentration of half-maximal effect.

SMILES	Potency
O=C1c2cccc3c([N+](=O)[O-])ccc(c23)C(=O)N1CC1CCCO1 (stereo unspecified)	18.4 µM (active)
O=S(=O)(c1ccccc1)c1nc(-c2ccccc2F)oc1NCc1cccnc1	inactive
CCN(/N=C/c1ccccc1)c1cc(=O)n(C)c(=O)[nH]1	inactive
O=C(Nc1cccc(F)c1)c1cc(-c2ccco2)nc2ccccc12	inactive
c1ccc(-c2nnc(N3CCOCC3)c3ccccc23)cc1	inactive
COc1cccc(NC(=O)CSc2nnc(C3CCCCC3)n2N)c1	inactive
Cc1ccc(-c2cc(C(=O)Nc3nn[nH]n3)c3ccccc3n2)c(C)c1	inactive
O=C(COc1ccccc1)NCCc1nc2ccccc2[nH]1	inactive
CC(Oc1ccc(Br)cc1)C(=O)NC1CCCCCC1 (stereo unspecified)	inactive
CCOC(=O)C1=C(C)Nc2sc(C(=O)c3ccc(Br)cc3)c(N)c2C1c1ccc(C(=O)OC)cc1 (stereo unspecified)	2.91 µM (active)
O=C(Cc1nn[nH]n1)NCCC1=CCCCC1	inactive
Cc1cccc(NC(=O)c2ccc([N+](=O)[O-])o2)c1	2.91 µM (active)
Cn1c(CC(=O)NNC(=O)c2ccccc2F)nc2ccccc21	inactive
O=C(Nc1cccc(C(F)(F)F)c1)c1cc(Br)cc(Br)c1O	4.73 µM (active)
O=C(COC(=O)c1ccc([N+](=O)[O-])o1)NC12CC3CC(CC(C3)C1)C2	inactive
O=C(NCc1cccnc1)c1cccnc1Sc1ccc(Cl)cc1	inactive
COc1ccc(N/C=C(\C2OC(=O)c3ccccc32)[N+](=O)[O-])cc1 (stereo unspecified)	inactive
O=C(Nc1ccc(Br)cn1)c1ccc([N+](=O)[O-])o1	4.11 µM (active)
CC1CN(Cc2ccccc2)C(=S)NC1=O (stereo unspecified)	inactive
Cc1cc(C)nc(S/C=C/C(=O)c2ccccc2)n1	1.3 µM (active)
CNN/C(N=Cc1ccc([N+](=O)[O-])s1)=N\S(=O)(=O)c1cc(C)c(Cl)cc1SCc1ccccc1	inactive
COCCOC(=O)c1[nH]c2c(c1C)C(=O)CC(c1ccc(OC)cc1)C2 (stereo unspecified)	inactive
O=C(Nc1ccccc1F)c1ccc(S(=O)(=O)N2CCCCCC2)cc1	inactive
CCOc1cc(/C=C/C(=O)OCC(=O)NCCN2C(=O)CSC2=O)ccc1OCC(C)C	inactive
C#CCOCCOCCOCCNc1nc(N2CCN(C(=O)Cn3cc(CCO)nn3)CC2)nc(N2CCN(C(=O)[C@H](CCCCN)n3cc(CCCC)nn3)CC2)n1	inactive
Cc1nc(N)nc(Cl)c1CCC1OCCO1	inactive
